# The list is not random: actives were taken first. Their share in the collection is about 12%.
# PI5P4Ka inh = inhibitors of human PI5P4K alpha | P48426 | PI5P4Kalpha enzyme, ADP-Glo luminescence, 60 min; active compounds read low | max response, % | 1.2% of 330,000 active; active = max response of -50% or lower; inconclusive = between -30% and -50%; inactive = -30% or higher; also: value at the top dose of about 77 µM; % is scaled to controls: 0 for no effect and ±100 for the full control effect
#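 PI5P4Kalpha ADP-Glo assay; 5 microM ATP final; 60 min RT reaction; HEPES pH 7.4/EGTA/CHAPS, 5% DMSO; controls lacking substrate or enzyme; luminescent end-point.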
# PLK1 PBD inh = blocks phosphopeptide binding to human PLK1 polo-box domain. Potency, µM, for inactives: max response, negative = inhibition, usual class: inhibitors. P53350. 2.8% of 360,000 active. AID 720504. Plk1 PBD binding of FITC phosphopeptide, fluorescence polarization; also: potency is read from the fitted curve at half-maximal effect; series mostly up to about 57 µM; % is scaled to controls: 0 for no effect and ±100 for the full control effect; nearly all actives have a fitted effect of over 65% in size
# G9a inh = inhibitors of human histone lysine methyltransferase G9a; Q96KQ7; 8.8% of 350,000 active; Potency, µM (series often up to 102 µM), inactives show at the highest dose activity, negative = inhibition, hits mostly inhibitors; G9a H3K9 monomethylation, AlphaScreen, 2 h; also: potency is read from the fitted curve at half-maximal effect; % is scaled to controls: 0 for no effect and ±100 for the full control effect; nearly all actives have a fitted effect of over 75% in size
#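 G9a (20 nM) was preincubated 15 min with compound, then reacted 2 h at room temperature with 500 nM biotin-H3K9 peptide and 20 µM SAM. Monomethyl-H3K9 detected by AlphaScreen using anti-H3K9me1 antibody.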
# JMJD2A Tudor inh = JMJD2A Tudor domain (human) inhibition; O75164; AlphaScreen JMJD2A-Tudor / H3K4me3 peptide binding; Potency, µM (highest dose often 114 µM), without a hit: at the top dose activity change, negative = inhibition, usual class: inhibitors; 4.4% of 390,000 active; also: potency is read from the fitted curve at half-maximal effect; % is scaled to controls: 0 for no effect and ±100 for the full control effect; nearly all actives have a fitted effect of over 50% in size
# BAZ2B inh = blocks human BAZ2B; 4.4% of 360,000 active; Q9UIF8; AlphaScreen BAZ2B-H3K14Ac peptide displacement; Potency, µM (highest dose often 114 µM), for the others: at the top dose activity change, negative = inhibition, hits mostly inhibitors; also: potency is read from the fitted curve at half-maximal effect; % is scaled to controls: 0 for no effect and ±100 for the full control effect; nearly all actives have a fitted effect of over 60% in size
#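 In this displacement format the biotinylated H3(5-23) peptide acetylated at Lys14 serves as ligand at 50 nM, with BAZ2B at 50 nM in PBS pH 7.4 containing 0.01% Tween-20. Donor and acceptor beads are 10 ug/mL final.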
# HP1b chromo inh = blocks HP1-beta chromodomain binding to methylated histone tails | P83916 | AlphaScreen HP1-beta / biotin-H3K9me3 peptide binding | Potency, µM (top dose mostly 114 µM), for the others: at the highest dose activity change, negative = inhibition, hits mostly inhibitors | 0.56% of 390,000 active; also: potency is read from the fitted curve at half-maximal effect; nearly all actives have a fitted effect of over 70% in size
#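 AlphaScreen: HP1-beta (50 nM) preformed 30 min with biotin-H3(1-18)K9me3 peptide (50 nM) in PBS pH 7.4, 0.01% Tween-20. Compound added for 30 min at RT, then streptavidin donor/nickel chelate acceptor beads (10 ug/mL) for 30 min.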
# * marks the source's active call; other numbers are inactive results; ? = inconclusive; . = not tested or not shown; [ ] = dose if it differs, or a comment. Unless noted, calls follow the shape of the dose curve; as a rule, active = well fitted curve in the direction sought with a large enough effect; inconclusive = small, poorly fitted or top-dose-only effect, or another doubt; inactive = no such curve, though single readings can be large; an effect the other way counts as inactive or inconclusive.
SMILES,PI5P4Ka inh,PLK1 PBD inh,G9a inh,JMJD2A Tudor inh,BAZ2B inh,HP1b chromo inh
Cc1c(NC(=O)c2cccnc2C(=O)O)cccc1C(=O)O,-1.3,0.7%,8.91µM*,2.51µM*,35.5µM*,?
CCCCc1cc(=O)oc2c(C)c(OCc3nn[nH]n3)ccc12,?,-15.1%,50.1µM*,-20.1%,-17.0%,15.7%
CCc1ccc(NC(=O)CSc2nnnn2-c2cccnc2)cc1,-9.6,-5.7%,.,-2.2%,-37.9%,17.6%
Cc1ccc(S(=O)(=O)N2CCN(C(=O)COc3ccc(NC(=O)c4ccco4)cc3)CC2)cc1,-21.6,16.8µM*,-1.7%[12.7 µM],?,0.6%,2.4%
Nc1nc(NCC2CCC(CNS(=O)(=O)c3cccc4ccccc34)CC2)nc2ccccc12 (stereo not drawn),.,.,25.1µM*,.,.,.
CCN1CCN(c2oc(-c3ccccc3C)nc2S(=O)(=O)c2ccccc2)CC1,18.9,-9.7%,35.5µM*,?,?,-28.8%
CCc1ccc(-c2nc3c(=O)n(C)c(=O)nc-3n(CC)n2)cc1,.,.,.,-2.3%[57.1 µM],.,18.4%[57 µM]
Cc1cccc(NC(=O)c2ccc(Cl)c(S(=O)(=O)N3CCCCC3)c2)n1,1.9,-2.9%,-4.3%,-14.5%,9.8%,31.4%
CC1=NN(c2cccc(Cl)c2)C(=O)C1,7.6,-8.5%,2.7%[59 µM],-24.5%,?,9.9%
Cc1cccc(Nc2nnc(-c3ccc(C)c(S(=O)(=O)N4CCOCC4)c3)c3ccccc23)c1,.,.,-33.7%[59 µM],-15.0%,-11.1%,20.1%
CCCCNc1oc(-c2ccc(COc3ccc(OC)cc3)o2)nc1C#N,.,.,-41.3%[59 µM],-10.6%,-18.7%,11.2%
CN1C(=O)c2ccccc2C(C(=O)O)C1c1cn(C)c2ccccc12 (stereo not drawn),-0.6,?,-14.5%,44.7µM*,-0.2%[57.1 µM],?
O=c1c(-c2ccc(O)cc2)coc2cc(O)cc(O)c12,-4.2,-8.9%,17.7%[12.7 µM],-15.0%,-7.5%,27.0%
O=c1c2cc(Br)ccc2[nH]c(=S)n1Cc1ccccc1,0.1,-20.3%,24.6%,-5.6%,11.4%,48.4%
CCOC(=O)C1(C)/C(=N/Nc2ccccc2)C(=O)C(=O)N1c1ccccc1 (stereo not drawn),-6.1,23.8µM*,8.91µM*,31.6µM*,?,39.8µM*
COc1cccc(C(=O)Nc2cc(-c3cn4cccnc4n3)ccc2C)c1,-0.8,1.6%,31.6µM*,1.5%,-19.5%,25.7%
O=C(N/N=C/c1cccc2cccnc12)c1ccccc1O,3.5,2.4%,41.0%,7.94µM*,7.08µM*,38.8%
Cc1cc([N+](=O)[O-])ccc1N,1.6,-15.7%,-49.3%,-13.7%,-2.6%,36.6%
N#Cc1cccc(OC2=NS(=O)(=O)c3ccccc32)c1,.,.,.,35.5µM*,.,.
COc1ccc(N=c2scc(-c3ccc(S(=O)(=O)N4CCOCC4)cc3)n2CCCO)cc1,.,.,25.1µM*,.,50.1µM*,.
COc1ccc(S(=O)(=O)Nc2nnc(Cc3ccc(OC)c(OC)c3)s2)cc1,?,26.7µM*,-48.8%,-21.0%,0.4%,-2.8%
COc1ccc(OC)c(C2C(C(=O)c3cccs3)=C(O)C(=O)N2CCN2CCOCC2)c1 (stereo not drawn),-0.8,-10.5%,44.7µM*,-0.4%,20.0%,25.3%
N#CC1=C(N)Oc2n[nH]c(-c3ccncc3)c2C1c1ccsc1 (stereo not drawn),.,-18.9%,?,-24.6%,9.5%,6.2%
COc1ccc(/C=C(\C#N)C(=O)NCCc2ccccc2)cc1OCc1ccccc1,-7.5,-9.2%,1µM*,-7.4%,41.8%,41.5%
Oc1ccc2ccccc2c1C=Nc1ccccc1Br,0.0,-23.5%,.,?,?,?
SMILES,PI5P4Ka inh,PLK1 PBD inh,G9a inh,JMJD2A Tudor inh,BAZ2B inh,HP1b chromo inh
Cn1c(=O)c2[nH]c(SCc3cccnc3)nc2n(C)c1=S,-3.1,-29.5%,.,-5.5%,.,9.7%[57 µM]
CCOC(=O)c1sc2nccc(N(C)C)c2c1N=CNOCc1ccccc1,21.2,-4.0%,142.8%,52.8%[57.1 µM],98.4%,208.3%
COc1ccc(/C=N/Nc2nc(C(=O)O)cs2)cc1,-63.4*,?,39.8µM*,?,44.7µM*,34.1%
COCc1nnc(NC(=O)C2CC(=O)N(C3CCCCC3)C2)s1 (stereo not drawn),-2.1,-24.3%,.,5.7%,-11.6%,6.1%
CCNC(=O)COn1c(SCC(=O)NCC)nc2ccccc2c1=O,-4.1,-4.8%,?,5.4%,-0.3%,34.8%
NS(=O)(=O)c1ccc(CCNC(=O)c2ccc3nc(Cc4ccccc4)oc3c2)cc1,.,.,-2.9%[59 µM],-5.8%,1.4%,21.3%[57 µM]
CC1CN(C2CCN(C(=O)c3cccc(Cl)c3)CC2)CC(C)O1 (stereo not drawn),-0.5,-4.3%,91.1%[59 µM],8.91µM*,-32.0%,?
Cc1ccccc1-n1c(SC/C(O)=C(\C#N)c2nc3ccccc3[nH]2)nnc1-c1ccncc1,?,?,?,79.4µM*,-2.4%,?
COC(=O)C1=C(C)N(Cc2ccco2)C(=O)N[C@@H]1c1cccc(C(F)(F)F)c1,.,.,89.1µM*,.,?,.
COc1ccc(C)c2sc(N(CCCN(C)C)C(=O)c3ccc(S(=O)(=O)N(C)C)cc3)nc12,0.8,-0.4%,?,-1.3%,.,24.1%
COc1cccc(Cn2c(=O)cnc3cnc(OCc4ccccc4)nc32)c1,.,.,10.3%[0.501 µM],.,.,.
c1ccc(CNc2nc(-c3cccs3)nc3ccccc23)cc1,0.0,-1.3%,9.6%[59 µM],-4.1%,-2.1%,53.5%
Brc1ccc(C2=Nc3cccc4cccc(c34)N2)o1,-16.5,-17.0%,15.8µM*,?,?,44.7µM*
COc1ccc(CC(=O)NCCc2ccc(OC)c(OC)c2)cc1,-2.5,-0.2%,16.6%,-8.4%,-12.7%,20.9%
Cc1ccc(-c2cc(C(=O)NCCN3CCOCC3)c3ccccc3n2)o1,-3.2,-13.1%,28.2µM*,-6.8%,-13.8%,40.3%
O=C(N/N=C/c1ccccc1Cl)c1nc2ccc([N+](=O)[O-])cc2c(=O)[nH]1,?,23.8µM*,?,25.1µM*,-16.8%,-15.9%
COc1cccc(-n2cc(C(=O)NCc3ccccc3OC)c3ccccc3c2=O)c1,.,.,-1.2%[59 µM],-15.5%,-2.6%,38.0%
O=C(CSc1cccc[n+]1[O-])Nc1cc2c(cc1Cl)C(=O)c1ccccc1C2=O,-4.8,-29.9%,7.94µM*,?,?,6.1%
CNC(=S)N(CCc1c(C)[nH]c2ccccc12)Cc1cc(OC)c(OC)c(OC)c1,-5.8,-5.1%,?,?,44.7µM*,-0.8%
Cc1ccc(-c2csc(NC(=O)c3cccc(S(=O)(=O)N4CCN(C)CC4)c3)n2)cc1,0.3,-11.5%,?,-31.0%,-4.6%,0.7%
